Test results as given in PubChem BioAssay (Tox21).
Values joined by “and” are separate entries in the source; they are usually repeats but may differ in a detail not shown here. Equal values may be shown once. Inconclusive results are not listed. Active and inactive are the calls of the source. Unless noted, calls come from the whole dose curve; as a rule, active = well fitted curve in the direction sought with a large enough effect in the repeat runs; inconclusive = weak or mixed curves; inactive = no such curve, though single readings can be large; an effect the other way counts as inactive or inconclusive.

Assays:
[1] = qHTS assay to identify small molecule antagonists of the estrogen receptor alpha (ER-alpha) signaling pathway using the BG1 cell line in the presence of 0.1 nM 17-beta-estradiol - cell viability counter screen (AID 1259241); note: nearly all actives have a fitted effect of over 40% in size; note: potency is the fitted concentration of half-maximal effect
In short: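 Cells were plated and left 24 hr, compounds in DMSO were pinned in, 17beta-estradiol was added to 0.1 nM final, and after 22 hr CellTiter-Fluor reagent was added for 30 min before fluorescence was read.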

[2] = molecular target: Estrogen receptor (Homo sapiens) (UniProt P03372); test: qHTS assay to identify small molecule antagonists of the estrogen receptor alpha (ER-alpha) signaling pathway using the BG1 cell line in the presence of 0.1 nM 17-beta-estradiol (AID 1259244); note: nearly all actives have a fitted effect of over 50% in size; note: potency is the fitted concentration of half-maximal effect
In short: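 Seeding of stripped-serum-adapted VM7Luc4E2 cells, 24 h attachment, compound transfer, then 0.1 nM final 17beta-estradiol; after 22 h incubation, ONE-Glo reagent and luminescence reading.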

[3] = qHTS assay to identify small molecule HDAC inhibitors (AID 1259364);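 note: wild-type HCT-116 cells with endogenous class I/II HDAC activity; top concentration of the series differs between compounds; nearly all actives have a fitted effect of over 45% in size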
In short: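 After a 2 hr compound incubation (37C, 5% CO2), HCT-116 cells seeded at 1,500/well the day before received HDAC-Glo reagent; signal read as luminescence after 30 min at room temperature.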

[4] = qHTS assay to identify small molecule HDAC inhibitors - cell viability counter screen (AID 1259365); note: series mostly up to about 92 µM; nearly all actives have a fitted effect of over 50% in size
In short: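 Counter screen in wild-type HCT-116 cells: compounds dissolved in DMSO are pin-transferred onto overnight-plated cells and left 2hr at 37C. ATP-based CellTiter-Glo luminescence then measures viable cells.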

[5] = qHTS assay to identify small molecule agonists of the sonic hedgehog signaling (Shh) pathway - cell viability counter screen (AID 1259366); note: nearly all actives have a fitted effect of over 50% in size; note: potency is the fitted concentration of half-maximal effect
In short: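 Cells are plated at 2,000 per well and left 4hr at 37C, 5% CO2 before compound addition. After 23hr of treatment, CellTiter-Fluor reagent is added for 1hr at 37C and fluorescence is measured.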

[6] = qHTS assay to identify small molecule antagonists of the sonic hedgehog signaling (Shh) pathway - cell viability counter screen (AID 1259367); note: nearly all actives have a fitted effect of over 55% in size; note: potency is the fitted concentration of half-maximal effect
In short: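 Viability was read by CellTiter-Fluor fluorescence in the same wells, reagent added 23 hr into compound treatment and incubated 1 hr at 37C. The 3T3 Gli1-Luc reporter cells (2,000/well) received conditioned medium after compound and ran 24 hr.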

[7] = qHTS assay to identify small molecule agonists of the sonic hedgehog signaling (Shh) pathway (AID 1259368; calls by dose curve; note: nearly all actives have a fitted effect of over 15% in size; note: potency is the fitted concentration of half-maximal effect;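 for activity change: NIH/3T3-derived 3T3Gli1-Luc cells carrying a stable Gli1-driven firefly luciferase reporter; series mostly up to about 92 µM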)
In short: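 Stable NIH/3T3 Gli1-Luc reporter clone; 24 hr cpd exposure after a 4 hr settling period; luminescence endpoint.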

[8] = qHTS assay to identify small molecule antagonists of the androgen receptor (AR) signaling pathway using the MDA cell line in the presence of 0.5 nM R1881 - cell viability counter screen (AID 1259242); note: nearly all actives have a fitted effect of over 45% in size; note: potency is the fitted concentration of half-maximal effect
In short: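 Human breast carcinoma MDA-kb2 cells, cultured without CO2, receive compounds alongside 0.5 nM (final) R1881 agonist. After 16 hr at 37C, viability is taken as live-cell protease signal.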

[9] = qHTS assay to identify small molecule phospholipidosis (PLD) inducers (AID 1259344; active = well fitted curve in the direction sought with a large enough effect; an effect the other way counts as inactive or inconclusive)
In short: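 Phospholipid accumulation was scored by imaging: fixed, Hoechst-counterstained HepG2 cells stained with LipidTOX Red after 24 h compound exposure at 37 C. Read-outs were pit count and pit intensity per well or per cell, with amiodarone and DMSO controls.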

[10] = molecular target: Androgen receptor (Homo sapiens) (UniProt P10275); test: qHTS assay to identify small molecule antagonists of the androgen receptor (AR) signaling pathway using the MDA cell line in the presence of 0.5 nM R1881 (AID 1259243); note: nearly all actives have a fitted effect of over 50% in size; note: potency is the fitted concentration of half-maximal effect
In short: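 Cells: MDA-kb2 (MMTV-luc). Stimulus: 0.5 nM R1881. Time: 16 hr, 37C, no CO2. Detection: ONE-Glo luminescence after 30 min at RT.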
% is set by controls: 0 for no effect and ±100 for the full control effect.

Androgen receptor (Homo sapiens), sequence (P10275 whole entry, looked up): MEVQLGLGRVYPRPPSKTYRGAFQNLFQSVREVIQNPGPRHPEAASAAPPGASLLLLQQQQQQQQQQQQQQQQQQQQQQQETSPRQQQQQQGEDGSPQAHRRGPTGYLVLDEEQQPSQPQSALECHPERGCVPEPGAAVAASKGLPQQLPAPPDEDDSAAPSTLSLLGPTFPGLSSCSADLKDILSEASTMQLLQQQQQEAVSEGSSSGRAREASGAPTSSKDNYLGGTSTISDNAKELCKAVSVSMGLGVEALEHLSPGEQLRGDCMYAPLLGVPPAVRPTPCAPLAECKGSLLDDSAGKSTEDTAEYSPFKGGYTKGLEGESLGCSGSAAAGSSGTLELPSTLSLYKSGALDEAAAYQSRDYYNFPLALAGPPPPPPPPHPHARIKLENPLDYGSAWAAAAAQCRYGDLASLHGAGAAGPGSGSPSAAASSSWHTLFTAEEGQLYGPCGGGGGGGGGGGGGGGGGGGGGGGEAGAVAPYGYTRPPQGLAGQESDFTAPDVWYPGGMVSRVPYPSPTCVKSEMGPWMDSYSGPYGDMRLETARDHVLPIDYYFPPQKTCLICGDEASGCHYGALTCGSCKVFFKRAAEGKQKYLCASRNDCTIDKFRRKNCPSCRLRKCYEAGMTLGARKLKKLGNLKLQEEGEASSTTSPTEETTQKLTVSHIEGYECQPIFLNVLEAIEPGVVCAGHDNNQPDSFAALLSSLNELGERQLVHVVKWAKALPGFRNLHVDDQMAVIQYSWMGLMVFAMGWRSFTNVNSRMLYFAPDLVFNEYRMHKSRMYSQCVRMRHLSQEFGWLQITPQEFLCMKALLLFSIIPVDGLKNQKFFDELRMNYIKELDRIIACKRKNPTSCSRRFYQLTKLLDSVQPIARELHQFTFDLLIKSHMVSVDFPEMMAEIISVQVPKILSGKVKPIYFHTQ
Estrogen receptor (Homo sapiens), sequence (P03372 whole entry, looked up): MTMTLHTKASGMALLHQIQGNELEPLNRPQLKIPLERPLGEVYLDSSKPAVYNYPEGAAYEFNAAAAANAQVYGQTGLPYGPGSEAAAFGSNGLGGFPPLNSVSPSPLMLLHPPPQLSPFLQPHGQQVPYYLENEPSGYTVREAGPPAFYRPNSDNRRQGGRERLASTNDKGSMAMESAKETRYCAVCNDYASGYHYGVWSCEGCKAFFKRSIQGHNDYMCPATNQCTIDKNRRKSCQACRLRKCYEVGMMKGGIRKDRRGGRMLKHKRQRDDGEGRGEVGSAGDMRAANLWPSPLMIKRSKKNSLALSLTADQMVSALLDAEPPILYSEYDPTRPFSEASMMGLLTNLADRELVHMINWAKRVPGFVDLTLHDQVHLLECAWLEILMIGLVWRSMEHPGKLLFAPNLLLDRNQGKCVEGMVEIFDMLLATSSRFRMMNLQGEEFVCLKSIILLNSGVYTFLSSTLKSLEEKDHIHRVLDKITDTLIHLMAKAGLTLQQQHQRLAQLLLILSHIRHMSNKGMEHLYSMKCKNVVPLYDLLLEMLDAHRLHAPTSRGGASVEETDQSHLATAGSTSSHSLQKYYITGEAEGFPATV

ClC1=C(Cl)[C@]2(Cl)[C@H]3[C@H]([C@@H]4C=C[C@H]3C4)[C@@]1(Cl)C2(Cl)Cl
inactive: Potency [1] | Potency [2] | Potency [3] | Potency [4] | Potency [5] | Potency [6] | Potency [7]

c1ccc(Nc2ccc(Nc3ccccc3)cc2)cc1
inactive: Potency [1] | Potency [2] | Potency [3] | Potency [4] | Potency [6]

Nc1nc(N)c(N)c(N)n1
inactive: Potency [1] | Potency [8] | Potency [3] | Potency [4] | Potency [7]

ClC1=C(Cl)[C@]2(Cl)[C@@H]3[C@H]4C[C@H]([C@@H]5O[C@H]45)[C@@H]3[C@@]1(Cl)C2(Cl)Cl
active: Potency [6] 68.5 µM
inactive: Potency [1] | Potency [2] | outcome [9] | Potency [3] | Potency [4] | Potency [7]

CC1CCCC1
inactive: Potency [1] | Potency [8] | Potency [3] | Potency [5] | Potency [6] | Potency [7]

ClCBr
inactive: Potency [1] | Potency [8] | Potency [3] | Potency [5] | Potency [6] | Potency [7]

BrCCCBr
inactive: Potency [1] | Potency [10] | Potency [3] | Potency [4] | Potency [5] | Potency [6] | Potency [7]

CC(Cl)CCl (stereo unspecified)
inactive: Potency [1] | Potency [2] | Potency [3] | Potency [4] | Potency [5] | Potency [6] | Potency [7]

O=[N+]([O-])c1cc(C(F)(F)F)c(Cl)c([N+](=O)[O-])c1Nc1ncc(C(F)(F)F)cc1Cl
active: Potency [1] 21.7 µM | Potency [8] 4.86 µM | Potency [6] 6.11 µM
inactive: Potency [3] | Potency [7]

[Cl-].[Cl-].[Cl-].[Yb+3]
inactive: Potency [1] | Potency [8] | Potency [3] | Potency [4] | Potency [7]

Clc1c(Cl)c(Cl)c(Cl)c(Cl)c1Cl
inactive: activity change, negative = cytotoxicity [1] 2.59% [at 8.39 µM] | activity change, negative = inhibition [3] 1.74% [at 8.39 µM] | activity change, negative = cytotoxicity [4] 0.165% [at 8.39 µM] | viability change, negative = cytotoxic [5] 1.7% [at 8.39 µM] | viability change, negative = cytotoxic [6] 2.78% [at 8.39 µM] | activity change [7] -0.252% [at 8.39 µM, stronger effect = higher value]

O=S1OCC2C(CO1)C1(Cl)C(Cl)=C(Cl)C2(Cl)C1(Cl)Cl (stereo unspecified)
inactive: Potency [8] | Potency [2] | Potency [3] | Potency [4] | Potency [7]
active: Potency [10] 48.6 µM and 54.4 µM | Potency [6] 48.5 µM

CC(C)=CCN1CC[C@@]2(C)c3cc(O)ccc3C[C@@H]1[C@@H]2C
inactive: Potency [8] | Potency [2] | outcome [9] | Potency [3] | Potency [4] | Potency [5] | Potency [6] | Potency [7]

CN=C=O
inactive: Potency [1] | Potency [3] | Potency [4] | Potency [6] | Potency [7]

COc1ccc2c(c1OC)C(=O)O[C@@H]2[C@H]1c2cc3c(cc2CCN1C)OCO3
inactive: Potency [8] | Potency [10] | Potency [3] | Potency [4] | Potency [7]
active: Potency [5] 2.41 µM | Potency [6] 3.03 µM

CCCCN(CCCC)C(=S)[S-].CCCCN(CCCC)C(=S)[S-].[Ni+2]
inactive: Potency [1] | Potency [3] | Potency [5] | Potency [6] | Potency [7]

CC(=O)[O-].CC(=O)[O-].CC(=O)[O-].[Sb+3]
inactive: activity change, negative = cytotoxicity [1] -1.06% [at 3.27 µM] | activity change, negative = inhibition [3] 2.54% [at 3.27 µM] | viability change, negative = cytotoxic [5] 5.24% [at 3.27 µM] | viability change, negative = cytotoxic [6] 4.31% [at 3.27 µM] | activity change [7] 0.122% [at 3.27 µM, stronger effect = higher value]

C#CCO
inactive: Potency [8] | Potency [2] | Potency [3] | Potency [4] | Potency [5] | Potency [6] | Potency [7]

CCCCON=O
inactive: Potency [1] | Potency [3] | Potency [4] | Potency [5] | Potency [6] | Potency [7]

S=C=NCCc1ccccc1
inactive: Potency [8] | Potency [3] | Potency [5] | Potency [6]
active: Potency [10] 48.7 µM | Potency [7] 61.3 µM

CN/C(=N\[N+](=O)[O-])NCc1cnc(Cl)s1
inactive: Potency [8] | Potency [2] | Potency [3] | Potency [4] | Potency [6] | Potency [7]

COP(=S)(OC)Oc1nc(Cl)c(Cl)cc1Cl
inactive: Potency [8] | Potency [2] | Potency [3] | Potency [4] | Potency [5] | Potency [6] | Potency [7]

CC1(C)C(C=C(Cl)Cl)C1C(=O)OC(C#N)c1ccc(F)c(Oc2ccccc2)c1 (stereo unspecified)
inactive: Potency [8] | Potency [2] | Potency [3] | Potency [4] | Potency [6] | Potency [7]

CSSC
inactive: Potency [1] | Potency [3] | Potency [4] | Potency [5] | Potency [6] | Potency [7]

Clc1ccc(C2(Cn3cncn3)OCCO2)c(Cl)c1
inactive: Potency [8] | Potency [2] | outcome [9] | Potency [3] | Potency [4] | Potency [6] | Potency [7]

CCOP(=S)(NC(C)C)Oc1ccccc1C(=O)OC(C)C (stereo unspecified)
inactive: Potency [1] | Potency [3] | Potency [4] | Potency [5] | Potency [7]

C=CC(=O)[O][Sn]([CH2]CCC)([CH2]CCC)[CH2]CCC
inactive: Potency [3] | Potency [7]
active: Potency [8] 1.09 µM | Potency [10] 0.545 µM | Potency [2] 1.72 µM | Potency [5] 0.243 µM | Potency [6] 1.09 µM
